Assay results as given in ChEMBL document CHEMBL3988442, “University of Dundee, Small-Polar-MMV Screening Library” (2021).

What follows are molecules tested against AMP-activated protein kinase, AMPK (Homo sapiens) (UniProt P54646+O43741+P54619+Q9UGJ0+Q9Y478+Q13131+Q9UGI9) (assay: AMP-dependent Kinase enzyme assay. An in vitro enzyme assay that detects ADP turnover that is directly proportional to AMPK activity. This uses naive AMPK that is activated during the assay with MK-8722). Details: 30 µM.
Assay type: functional
Design: scale not given: direction of the effect not stated beside the values
Molecule `Oc1ccc(N2CCC(Cc3ccccc3)CC2)nn1` has a Percent Effect of 9.16%.
`Cc1nc(N)cc(NCc2csc(N(C)C)n2)n1` was tested, and the Percent Effect was -14.5%.
For `CCC(=O)Nc1cccc(OCC(=O)N2C[C@H]3CC[C@H]2C3)c1`, the Percent Effect was -10.8%.
For `CC(C)C(NC(=O)C1CC1)c1cc(O)nc(-c2cccnc2)n1` (stereo not given), the Percent Effect was 6.3%.
`CC(C(=O)Nc1nccs1)N(C)Cc1cccc(C#N)c1` (stereo not given) was tested, and the Percent Effect was 8.51%.
For `COCCN(CC(F)F)c1cc(C(F)(F)F)nc2ncnn12`, the Percent Effect was 3.49%.
`CN(C)c1nccnc1C1CCN(C(=O)C2(C)CCCCN2C)CC1` (stereo not given) gave a Percent Effect of 9.26%.
`CC(Oc1cccc(Cl)c1)C(=O)Nc1cnn(CCN(C)C)c1` (stereo not given) was tested, and the Percent Effect was -7.28%.
`O=C(C1CCCN(CCc2ccc3c(c2)CCO3)C1)N1CCCC1` (stereo not given) showed a Percent Effect of 1.69%.
`NC1CCc2nc(-c3cccnc3)nc(Nc3ccc(F)cc3)c2C1` (stereo not given) showed a Percent Effect of 27.2%.
Molecule `CCOc1ccc2cc(C(=O)NCCC(=O)N(C)C)[nH]c2c1` has a Percent Effect of -3.77%.
With `O=C(CCOc1ccccc1F)N1CCOCC1` the Percent Effect was -12.5%.
`c1csc(N2CCN(c3ncnc4sccc34)CC2)n1` showed a Percent Effect of 18.5%.
With `c1ccc(-c2cc(CN3CCCCCC3c3ccco3)on2)nc1` (stereo not given) the Percent Effect was 8.41%.
`COc1nccc(N2CC[C@H](N3CCOCC3)[C@H](CCCO)C2)c1C#N` gave a Percent Effect of -3.46%.
With `Cc1cc(CNCC2CNc3ccnn3C2)no1` (stereo not given) the Percent Effect was -2.57%.
In the case of `NC(=O)c1ccc(NC2CCOC3(CCCC3)C2)nn1` (stereo not given), the Percent Effect is reported as 0.506%.
Molecule `CN(CC1(CO)CCC1)c1nc2c(c(=O)[nH]1)Cc1ccccc1OC2` has a Percent Effect of 1.42%.
`O=C(CN1CCCC(c2ccn[nH]2)C1)N1CCCc2ccccc21` (stereo not given) gave a Percent Effect of -2.2%.
`CN1C(=O)[C@H]2CC[C@@H]1CN(C(=O)Nc1cccc3ccccc13)C2` was tested, and the Percent Effect was -18.9%.
